Screens as filed in PubChem BioAssay.
PTHR1 ag: PTHR1 (human) receptor agonism | HEK293 GP2 PTHR1 cells, GloSensor cAMP luminescence, 1 h | Potency, µM (series often up to 115 µM), without a hit: at the highest dose activation, actives largely listed as activators | 410,000 tested, 0.075% active | AID 743266; also: potency is read from the fitted curve at half-maximal effect; nearly all actives have a fitted effect of over 55% in size
Target sequence (Q03431 whole entry, looked up): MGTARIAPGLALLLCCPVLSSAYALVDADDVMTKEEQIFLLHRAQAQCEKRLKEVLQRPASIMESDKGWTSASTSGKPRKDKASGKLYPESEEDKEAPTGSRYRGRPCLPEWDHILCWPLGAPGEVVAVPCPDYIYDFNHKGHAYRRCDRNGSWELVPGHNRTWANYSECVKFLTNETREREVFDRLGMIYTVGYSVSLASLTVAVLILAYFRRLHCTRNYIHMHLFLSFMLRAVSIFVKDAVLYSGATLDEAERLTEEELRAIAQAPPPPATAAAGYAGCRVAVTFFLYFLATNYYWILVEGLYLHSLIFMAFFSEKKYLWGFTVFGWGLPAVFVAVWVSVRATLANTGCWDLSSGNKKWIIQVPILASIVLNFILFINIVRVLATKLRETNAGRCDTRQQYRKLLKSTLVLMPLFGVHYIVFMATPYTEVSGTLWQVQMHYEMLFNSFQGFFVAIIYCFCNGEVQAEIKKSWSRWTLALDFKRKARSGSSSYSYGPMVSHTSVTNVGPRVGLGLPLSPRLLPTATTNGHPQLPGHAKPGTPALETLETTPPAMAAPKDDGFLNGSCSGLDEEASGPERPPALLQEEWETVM
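HEK-293-derived GP2 cells expressing PTHR1 and a GloSensor cAMP reporter, 3,000/well, plated overnight, given luciferin plus IBMX (each 0.5 mM as added) for 1 h at 37 °C, then compound for 1 h at 37 °C. Luminescence was read after 15 min at room temperature.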
gsp antagonist: antagonizes gsp, the McCune-Albright syndrome mutation | gsp-mutant cells, cAMP HTRF, 30 min | Potency, µM (series often up to 76.9 µM), for inactives: at the highest dose activity change, negative = inhibition, hits mostly inhibitors | 340,000 tested, 0.4% active | AID 624288; calls by dose curve; cell line not stated here;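 also: intracellular cAMP measured with PDE inhibitor Ro 20-1724 present during compound exposure; potency is read from the fitted curve at half-maximal effect; % is scaled to controls: 0 for no effect and ±100 for the full control effect; nearly all actives have a fitted effect of over 65% in size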
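Cells, 2000/well, grown 16–24 h in DMEM 10% FBS with 0.5 mg/ml G418, then compounds plus […] (300 uM addition stock), 30 min at 37C. cAMP read by HTRF (cAMP-d2 and anti-cAMP antibody-K in lysis buffer) after 30 min RT.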
gsp ag: gsp mutant agonism; 340,000 tested, 0.13% active; gsp mutant cells, cAMP HTRF, 30 min; Potency, µM (doses to about 76.9 µM), for inactives: at the highest dose activation (cAMP increase), most hits filed as activators; AID 624287; active = well fitted activation curve with a large enough effect; inconclusive = small, poorly fitted or top-dose-only effect, or another doubt; inactive = no such curve, though single readings can be large or run the other way; cell line not stated here;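 also: phosphodiesterase inhibitor Ro 20-1724 added with compounds to block cAMP breakdown; potency is read from the fitted curve at half-maximal effect; nearly all actives have a fitted effect of over 60% in size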
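Cells in DMEM/10% FBS with G418 were pretreated with compounds in DMSO plus […] (300 uM stock) for 30 min at 37C. cAMP was measured by HTRF (cAMP-d2 plus anti-cAMP antibody-K) after 30 min at room temperature.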
RXFP1 antag: RXFP1 (human) relaxin receptor antagonism. HEK293-RXFP1, relaxin-stimulated cAMP HTRF, 30 min; active compounds read low. activity change, negative = inhibition, % at 57.5 µM. 350,000 tested, 0.59% active;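 active = activity change of -60% or lower, but not beyond a set lower limit; inconclusive = change between -60% and -40%, or beyond the set limit; inactive = change above -40%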; also: % is scaled to controls: 0 for no effect and ±100 for the full control effect
RXFP1 agonist: agonists of human relaxin receptor RXFP1. Q9HBX9. HEK293T-RXFP1 cAMP TR-FRET, 30 min; response scale: percent of porcine relaxin response, buffer zero. Potency, µM (top dose mostly 57.5 µM), for inactives: at the top dose activation, usual class: activators. 370,000 tested, 0.3% active. AID 2676; also: potency is read from the fitted curve at half-maximal effect; % is scaled to controls: 0 for no effect and ±100 for the full control effect; nearly all actives have a fitted effect of over 60% in size
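HEK293 cells stably expressing RXFP1, treated 30 min at 37C with compounds plus PDE4 inhibitor Ro 20174; cAMP measured by HTRF TR-FRET. Normalized to buffer and 29 nM porcine relaxin; EC50 by Hill fit.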
* = called active by the depositor; i = inactive; ? = inconclusive; . = no result given; [ ] = remark or other dose. Most compounds without a hit are left out; they make up all but 1% or so of the library. Unless noted, calls follow the shape of the dose curve; as a rule, active = well fitted curve in the direction sought with a large enough effect; inconclusive = small, poorly fitted or top-dose-only effect, or another doubt; inactive = no such curve, though single readings can be large; an effect the other way counts as inactive or inconclusive.

SMILES	PTHR1 ag	gsp antagonist	gsp ag	RXFP1 antag	RXFP1 agonist
CCC(C)Sc1cc(-c2nc3ccccn3c2NC2CCCCC2)ccc1OC (centres undefined)	-48.7%	-25.7%	?	.	17.8%
CCC(C(=O)NCCc1ccc(C)cc1)n1nc(C)c2c(C)n(-c3ccccc3)nc2c1=O (centres undefined)	-53.4%	50.1µM*	?	-7.3	-2.4%
CCOc1ccc(C2C(C#N)=C(N)SC(N)=C2C#N)cc1OCC	-5.3%	17.1%	?	8.4	11.4%
CCCCNc1c(-c2ccc(OC)c(SC(C)CC)c2)nc2ccc(C)cn12 (centres undefined)	-42.9%	28.2µM*	.	.	.
O=C1C=C(c2ccccc2)C(=O)N1Nc1ccccc1	-36.0%	16.5%	-3.7%	-108.5*	0.6%
O=C(Nc1ccc(C(=O)N2CCOCC2)cc1)c1ccccc1	-19.5%	4.2%	.	.	.
Cn1c(N)c(C(=O)CSc2nc(N)cc(=O)[nH]2)c(=O)n(C)c1=O	-10.3%[57.5 µM]	5.5%	17.4%	-11.0	15.1%
N#Cc1c(-c2ccccc2)nc(SCC(=O)Nc2nnc(C(F)(F)F)s2)[nH]c1=O	-2.9%	1.3%	?	22.0	17.8µM*
Cc1cc(NC(=O)CSc2nc3ccccc3n2CCC#N)no1	-11.7%	10µM*	-5.7%[15.4 µM]	-5.3	0.1%
O=C(OCc1ccccc1)c1ccc(NCc2cc(O)ccc2O)cc1	-34.3%	-7.6%	20.4%	-35.9	.
Fc1ccccc1-c1n[nH]c(=S)n1/N=C/c1c[nH]c2ccccc12	-18.2%	-8.5%	-8.2%[15.4 µM]	-109.2*	0.5%
CC(=O)N1CCc2c(sc(NC(=O)C3CCCN3S(=O)(=O)c3cccs3)c2C(N)=O)C1 (centres undefined)	-4.1%	-5.8%	0.2%[15.4 µM]	0.3	1.1%
C=C(C)COc1ccc(-c2[nH]ncc2-c2ccc(OC)c(OC)c2)c(O)c1	-18.0%[57.5 µM]	0.6%	0.0%	-77.8*	1.9%
Cc1ccc(C)c(CN2C(=O)c3ccccc3S(=O)(=O)c3ccc(C(=O)N4CCN(c5ccccc5)CC4)cc32)c1	-12.3%	.	.	-16.3	-0.3%
Cc1cc(S(=O)(=O)Nc2ccc(C(=O)NCC3(N4CCCCC4)CCCCC3)cc2)ccc1F	i	-0.4%	18.0%[15.4 µM]	-76.8*	0.2%
CCN1CCN(Cc2c(O)ccc3c(C)c(-c4ccc(OC)cc4)c(=O)oc23)CC1	9.0%	.	.	-0.4	-1.8%
O=C(Nc1ccc2oc(-c3ccncc3)nc2c1)c1c(F)c(F)c(F)c(F)c1F	-5.5%[57.5 µM]	7.6%	19.0%	-0.1	-2.6%
CCN(CC(=O)NCc1ccc(F)cc1)Cc1nc2ccccc2c(=O)[nH]1	i	1.5%	-15.1%	-9.0	2.9%
CN(C(=O)CSc1nc2scc(-c3ccccc3)c2c(=O)[nH]1)c1ccccc1	-42.6%	?	-8.4%	-64.3*	.
Cc1cc(S(=O)(=O)Nc2ccc(C(=O)NCC3(N(C)C)CCCCC3)cc2)ccc1F	i	14.1%	-12.9%	-18.8	-0.3%
Cc1cc(-c2ccc(S(=O)(=O)Nc3ccc(Br)c(C)c3)s2)on1	-24.1%	.	.	-17.1	1.0%
CCCCNc1c(-c2ccc(OC)c(SC(C)CC)c2)nc2cc(C)ccn12 (centres undefined)	-93.3%	39.8µM*	?	.	.
COc1cc(CNc2ccc(O)cc2)cc(Br)c1OCc1ccccc1F	-46.1%	-19.8%	5.3%	14.7	1.5%
Cc1ccc(CNC(=O)NC23CC4CC(CC(C4)C2)C3)cc1	i	-11.7%	-14.4%[15.4 µM]	-9.2	2.4%
COc1cc(C(=O)Nc2ccc3oc(-c4ccccc4)nc3c2)cc(OC)c1OC	-37.6%	.	.	-60.2*	2.1%
SMILES	PTHR1 ag	gsp antagonist	gsp ag	RXFP1 antag	RXFP1 agonist
CCN(C(=O)Cn1c(SCc2ccccc2F)nc2cccnc21)c1ccccc1	18.1%	.	.	11.8	-2.2%
CN(C)S(=O)(=O)c1cccc(COc2ncnc3c(Cl)cc(Cl)cc23)c1	-20.7%	-5.6%	?	11.9	15.8µM*
CCN(Cc1ccccc1)C(=O)c1cnn(-c2ccc(F)cc2)c1-n1cccc1	-32.9%	.	.	.	-0.6%
N/C(=N\OC(=O)c1cccs1)C1(c2ccc(Cl)cc2Cl)CC1	i	8.2%	-8.6%[15.4 µM]	-115.2*	0.6%
CCn1c(SCC(=O)NC(=O)NCc2ccco2)nc2sc(C)c(C)c2c1=O	i	-5.4%	?	-69.4*	-2.8%
CSCC[C@@H](C(=O)NCCCCCCCCCCC(=O)N1CCN(C(=O)OC(C)(C)C)CC1)n1cc(CCO)nn1	-50.4%	31.6µM*	-22.9%	.	0.6%
CC(C)OC(=O)c1ccc(NCc2cc(O)ccc2O)cc1	-29.4%	2.1%	-28.5%	-63.5*	.
COc1cccc(NC(=O)Cn2c(=O)n(CC(=O)NCc3ccc(C)cc3)c(=O)c3sccc32)c1	i	.	.	7.0	22.5%
Cc1ccccc1OCC(=O)Nc1sc(C(=O)Nc2cccc(C)c2C)c(C)c1C#N	-10.2%[57.5 µM]	34.7%	?	-1.4	8.91µM*
COc1ccc(-c2[nH]ncc2Oc2ccccc2OC)c(O)c1	-17.9%[57.5 µM]	12.6µM*	-11.5%	-22.9	-0.3%
CCOC(=O)/C(C#N)=C/c1cc2ccccc2nc1N1CCCCC1	-34.0%	2.7%	11.2µM*	-1.5	14.1µM*
Cc1cc(/C=N/n2cnnc2)c(C)n1-c1ccc(OCc2ccc(F)cc2)cc1	-12.8%[57.5 µM]	1.6%	3.5%	-68.1*	0.2%
COCCNC(=O)CN1C(=O)/C(=C/c2ccccc2)Oc2ccc(C(C)(C)C)cc21	-20.6%	28.2µM*	13.5%	-15.6	5.5%
CCN(CC(=O)Nc1cccc(F)c1)Cc1nc2ccccc2c(=O)[nH]1	5.8%	31.6µM*	?	1.6	0.1%
CCc1ccc(CNC(=O)C2CCN(C(=O)N3CC(CC)Oc4ccc(C)cc43)CC2)cc1 (centres undefined)	-89.1%	.	.	-68.0*	-0.5%
Cc1noc(C)c1CSc1nc2ccccc2nc1NS(=O)(=O)c1ccc(Cl)cc1	-43.4%[57.5 µM]	31.6µM*	18.9%	-1.7	0.4%
CCOc1ccc(CNC(=O)c2cc3c(=O)n(Cc4cccs4)ccc3nc2C)cc1	-12.8%	.	.	14.0	-0.7%
CC(=O)c1c(C)[nH]c(C(=O)CN2CCN(S(=O)(=O)c3ccc(C(C)C)cc3)CC2)c1C	-42.4%	35.5µM*	-13.6%	-2.5	2.1%
CCCCCCOc1ccc(C2C(=O)N(C3CCCCC3)CC(=O)N2C2CCCCC2)cc1 (centres undefined)	-19.7%	.	.	-18.3	-0.5%
CCOC(=O)/C(C#N)=C\c1c(OCC)n(CC)c2ccccc12	i	25.1µM*	-2.8%[15.4 µM]	-12.5	-0.5%
Cc1ccc(CN(C)CC(=O)NC(C)c2ccccc2)cc1 (centres undefined)	-0.1%	5.9%	?	-15.6	-0.5%
Cc1ccc(CNc2nnc(C)c3nnn(Cc4ccc(F)cc4)c23)cc1	i	.	.	3.1	0.4%
CNC(=O)[C@H]1O[C@@H](n2cnc3c(NCc4cccc(I)c4)ncnc32)[C@H](O)[C@@H]1O	-33.4%	-0.5%	.	.	15.8µM*
